Source: PubChem BioAssay
Compounds with a hit are over-represented: about 2.8% of the library has one in this group of screens.
PI5P4K alpha inh: qHTS for Inhibitors of phosphatidylinositol 5-phosphate 4-kinase (PI5P4K). Phosphatidylinositol 5-phosphate 4-kinase type-2 alpha (Homo sapiens), P48426. PI5P4Kalpha enzyme, ADP-Glo luminescence, 60 min; stronger effect = lower value. max response, %. 1.2% of 330,000 active; active = max response of -50% or lower; inconclusive = between -30% and -50%; inactive = -30% or higher; also: value at the top dose of about 77 µM; % is scaled to controls: 0 for no effect and ±100 for the full control effect
Target sequence (P48426 whole entry, looked up): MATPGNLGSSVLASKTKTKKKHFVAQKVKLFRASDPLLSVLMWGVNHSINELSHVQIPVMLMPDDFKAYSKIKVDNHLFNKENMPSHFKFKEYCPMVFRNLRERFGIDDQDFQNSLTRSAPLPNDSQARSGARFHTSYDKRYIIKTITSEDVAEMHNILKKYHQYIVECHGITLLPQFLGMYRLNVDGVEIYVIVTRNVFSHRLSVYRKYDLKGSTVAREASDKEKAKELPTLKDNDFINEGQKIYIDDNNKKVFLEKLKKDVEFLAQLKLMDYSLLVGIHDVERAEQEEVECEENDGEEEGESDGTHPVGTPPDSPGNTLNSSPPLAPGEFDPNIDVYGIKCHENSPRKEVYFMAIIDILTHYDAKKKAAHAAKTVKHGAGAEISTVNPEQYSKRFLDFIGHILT
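Quantitative HTS of the MLSMR library against PI5P4Kalpha with substrate. ATP added last at 5 microM final; room temperature, 60 minutes. Remaining ATP depleted, ADP converted and read as luminescence.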
Pol iota inh: qHTS for Inhibitors of Polymerase Iota | Potency, µM (highest dose often 115 µM), inactives show top-dose activity, negative = inhibition, usual class: inhibitors | DNA polymerase iota (Homo sapiens), Q9UNA4 | 1% of 390,000 active | Pol iota fluorescent replication assay, 10 min; also: potency is read from the fitted curve at half-maximal effect
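Fluorescent replication assay read twice, at 0 min and 10 min after adding 50 nM (final) substrate. Enzyme (10 nM) and compounds were first incubated 15 min at room temperature; enzyme-free buffer wells were negative controls.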
Pol kappa inh-1: qHTS for Inhibitors of Polymerase Kappa; purified Pol kappa, fluorescent DNA synthesis assay, 10 min; DNA polymerase kappa (Homo sapiens), Q9UBT6; Potency, µM (top dose mostly 107 µM), inactives show top-dose activity, negative = inhibition, actives largely listed as inhibitors; 0.53% of 400,000 active; AID 588579, 2011; also: potency is read from the fitted curve at half-maximal effect; % is scaled to controls: 0 for no effect and ±100 for the full control effect
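10 nM Pol kappa was preincubated with compounds for 15 min at room temperature. Reaction started with 50 nM (final) substrate. Fluorescence read kinetically at 0 and 10 min.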
FEN1 inh-1: qHTS Assay for the Inhibitors of Human Flap endonuclease 1 (FEN1); 0.35% of 390,000 active; P39748; Recombinant FEN1 flap cleavage, fluorescence, 15 min; Potency, µM (doses to about 114 µM), for the others: at the top dose activity change, negative = inhibition, actives largely listed as inhibitors; also: potency is read from the fitted curve at half-maximal effect; % is scaled to controls: 0 for no effect and ±100 for the full control effect; nearly all actives have a fitted effect of over 65% in size
Target sequence (P39748 whole entry, looked up): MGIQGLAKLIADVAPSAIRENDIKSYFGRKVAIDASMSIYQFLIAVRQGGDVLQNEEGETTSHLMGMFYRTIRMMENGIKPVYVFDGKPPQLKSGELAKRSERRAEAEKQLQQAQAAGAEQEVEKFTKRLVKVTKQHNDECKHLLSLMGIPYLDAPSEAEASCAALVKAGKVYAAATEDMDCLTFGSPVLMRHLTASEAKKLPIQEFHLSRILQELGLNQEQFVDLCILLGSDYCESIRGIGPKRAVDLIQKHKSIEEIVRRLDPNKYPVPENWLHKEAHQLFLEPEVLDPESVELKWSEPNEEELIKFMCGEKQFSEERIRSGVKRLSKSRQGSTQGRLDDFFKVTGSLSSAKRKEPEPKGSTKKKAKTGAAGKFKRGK
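Steps: FEN1 (10 nM) dispensed; compound added by pin tool; 15 min at room temperature; substrate added to 50 nM final; reads at 0 min and 15 min; data normalized and fitted (four-parameter Hill).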
Pol eta inh-1: qHTS for Inhibitors of Polymerase Eta | AID 588591, 2011 | 1.2% of 390,000 active | DNA polymerase eta (Homo sapiens), Q9Y253 | Potency, µM (top dose mostly 114 µM), for the others: top-dose activity change, negative = inhibition, most hits filed as inhibitors | recombinant Pol eta, fluorescent DNA replication assay; also: potency is read from the fitted curve at half-maximal effect; % is scaled to controls: 0 for no effect and ±100 for the full control effect
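Pol eta at 10 nM preincubated with compounds 15 min at room temperature; reaction started with fluorescent substrate (50 nM final) and read kinetically at 0 and 10 min.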
Pol beta inh: qHTS Assay for Inhibitors of DNA Polymerase Beta; P06746; Pol beta primer extension/strand displacement, fluorescence kinetic; Potency, µM (series often up to 114 µM), for inactives: at the highest dose activity change, negative = inhibition, actives largely listed as inhibitors; 1.3% of 340,000 active; also: potency is read from the fitted curve at half-maximal effect; % is scaled to controls: 0 for no effect and ±100 for the full control effect
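Pol beta (10 nM) was preincubated with compound for 15 min at room temperature. The reaction was then started with 50 nM substrate and read immediately and after a further 10 min at room temperature.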
PGK validate: qHTS for inhibitors of Phosphogylcerate Kinase: Hit Validation Screen; shares compounds with Pol kappa inh-1; TbPGK coupled GAPDH assay, Kinase-Glo luminescence; Potency, µM (highest dose often 57.5 µM), without a hit: at the top dose activity change, negative = inhibition, most hits filed as inhibitors; 79% of 500 active; AID 686980, 2013; also: potency is read from the fitted curve at half-maximal effect; % is scaled to controls: 0 for no effect and ±100 for the full control effect; nearly all actives have a fitted effect of over 65% in size
POLI cherry-pick: qHTS for Inhibitors of Polymerase Iota: Confirmatory Assay for Cherry-picked Compounds; shares compounds with Pol kappa inh-1; Potency, µM, usual class: inhibitors; AID 720496, 2013; 77% of 1,500 active; Pol iota primer extension, TAMRA/BHQ fluorescence; also: potency is read from the fitted curve at half-maximal effect
Pol kappa inh-2: qHTS for Inhibitors of Polymerase Kappa: Confirmatory Assay for Cherry-picked Compounds | 76% of 920 active | shares compounds with Pol eta inh-1 | Potency, µM, most hits filed as inhibitors | purified Pol-kappa, fluorescent strand-displacement substrate; also: potency is read from the fitted curve at half-maximal effect
Pol eta inh-2: qHTS for Inhibitors of Polymerase Eta: Confirmatory Assay for Cherry-picked Compounds; shares compounds with Pol eta inh-1; Pol eta primer extension, TAMRA/BHQ fluorescence, 10 min; Potency, µM, hits mostly inhibitors; 64% of 2,600 active; AID 720502, 2013; also: potency is read from the fitted curve at half-maximal effect
FEN1 inh-2: qHTS Assay for the Inhibitors of FEN1: Confirmatory Assay for Cherry-picked Compounds; shares compounds with FEN1 inh-1; FEN1 flap cleavage, TAMRA/BHQ2 fluorogenic DNA substrate; Potency, µM, usual class: inhibitors; 79% of 880 active; AID 720498, 2013; also: potency is read from the fitted curve at half-maximal effect; nearly all actives have a fitted effect of over 60% in size
Active calls of the source: *; ? = inconclusive; . = not tested or not shown; [ ] = another dose, or the depositor's remark. Unless noted, calls follow the shape of the dose curve; as a rule, active = well fitted curve in the direction sought with a large enough effect; inconclusive = small, poorly fitted or top-dose-only effect, or another doubt; inactive = no such curve, though single readings can be large; an effect the other way counts as inactive or inconclusive.

SMILES	PI5P4K alpha inh	Pol iota inh	Pol kappa inh-1	FEN1 inh-1	Pol eta inh-1	Pol beta inh	POLI cherry-pick	Pol eta inh-2	FEN1 inh-2	others
OC[C@H]1O[C@@H](O[C@@H]2[C@@H](CO)O[C@](O)(CO)[C@H]2O)[C@H](O)[C@@H](O)[C@H]1O	.	.	-2.1%[19.4 µM]	.	.	.	.	.	.
O=C1NC(=S)S/C1=C/c1ccc(N2CCOCC2)o1	-52.6*	79.4µM*	?	44.7µM*	?	14.1µM*	37.7*	75.7*	37.9*	Pol kappa inh-2=84.4*
CN(C)c1ccc(-c2csc(C(C)(O)c3ccccc3)n2)cc1 (stereo unspecified)	6.2	.	.	.	.	.	.	.	.
O=C(O)c1cccc(-n2cccc2/C=C2/NC(=O)N(c3ccc(Cl)cc3)C2=O)c1	-98.0*	?	1.58µM*	20µM*	0.708µM*	0.355µM*	0.752*	1.35*	21.3*	PGK validate=0.259µM*
Cc1nn(C(C)C(=O)NCc2ccccc2F)c(=O)c2nn(-c3ccccc3)c(C)c12 (stereo unspecified)	10.4	41.8%	-11.5%	-1.9%	-18.8%	-23.8%	.	.	.
Cc1cc(C)c2c(N)c3cccc(C)c3nc2n1	-5.9	?	?	25.1µM*	-18.7%	12.6µM*	33.6*	.	15.1*
CC(=O)c1ccc(NC(=O)COC(=O)/C=C/c2cccs2)cc1	1.8	54.0%	0.2%	-1.0%	-14.1%	.	.	.	.
Cc1ccc(CN2C(=O)N/C(=C\c3ccc(-c4ccc(C(=O)O)cc4C)o3)C2=O)cc1	-22.6	-94.8%	79.4µM*	44.7µM*	17.8µM*	20µM*	21.2*	26.9*	75.7*
O=C(CSc1nc2ccccc2n1CCc1ccccc1)c1ccc(O)c(O)c1	-88.7*	2.82µM*	?	56.2µM*	3.16µM*	0.501µM*	2.99*	3.01*	67.5*	PGK validate=1.46µM*
CCCc1cc(=O)oc2cc(OCC(=O)Nc3ccc(S(N)(=O)=O)cc3)ccc12	-3.6	5.01µM*	39.8µM*	?	10µM*	89.1µM*	37.7*	.	67.5*
COCCN1Cc2cccc(C(=O)Nc3ccc(C)cc3C)c2C1=O	.	11.9%	-7.2%	8.2%	-15.2%	-25.2%	.	.	.
Clc1ccc2nc(-c3ccccc3)c(Cc3ccsc3)n2c1	-22.2	.	.	.	.	.	.	.	.
O=C1/C(=C\c2cc([N+](=O)[O-])ccc2O)SC(=S)N1Cc1ccc(Cl)cc1	?	?	-3.7%	22.4µM*	?	3.16µM*	33.6*	23.9*	37.9*
CCOc1cc(C2CC(=O)NC(SCC)=C2C#N)ccc1O (stereo unspecified)	4.2	13.4%	1.7%	14.0%	-8.9%	21.9%	.	.	.
COc1ccc(NC(=O)N2CCCC3(CCN(C(=O)c4cnccn4)CC3)C2)cc1	.	.	12.6%[60.1 µM]	.	.	.	.	.	.
Cn1cccc1/C=C1\SC(=S)N(NC(=O)c2ccccc2O)C1=O	-13.4	?	-18.2%	3.2%	-9.1%	-13.5%	.	.	.
CNc1c2cccc(C)c2nc2c(C(=O)NCCN(C)C)cccc12	5.9	11.2µM*	8.91µM*	2.82µM*	3.55µM*	.	2.99*	37.9*	2.69*
COc1ccc(-c2nn(C)c3sc(C(=O)Nc4cc(OC)c(OC)c(OC)c4)cc23)cc1OC	.	22.4µM*	50.1µM*	10µM*	39.8µM*	44.7µM*	37.7*	60.1*	7.57*
O=C(NN1C(=O)/C(=C/C=C/c2ccco2)SC1=S)c1ccccc1O	-78.5*	1.26µM*	3.98µM*	11.2µM*	1.12µM*	1.12µM*	2.67*	3.38*	26.9*	PGK validate=9.19µM*
CC(=O)Nc1cccc(-c2ccnc3c2CC(C)(C(=O)NCc2ccc(F)c(F)c2)O3)c1 (stereo unspecified)	0.4	.	.	.	.	.	.	.	.
N#C/C(=C\c1ccc(O)c(O)c1)C(=O)Nc1cccc2ncccc12	-71.9*	3.16µM*	3.98µM*	44.7µM*	2.82µM*	0.794µM*	6.7*	3.79*	?
CCn1c2ccccc2c2cc(/C=N/NC(=O)c3ccccc3)ccc21	-4.4	-2.4%	0.0%	-0.6%	5.0%	25.7%	.	.	.
COc1cc(/C=C2\SC(=Nc3ccc(Cl)c(C(=O)O)c3)NC2=O)c(Br)c(Br)c1O	-106.2*	22.4µM*	39.8µM*	25.1µM*	17.8µM*	8.91µM*	67*	?	37.9*	Pol kappa inh-2=8.44*
O=C(O)c1ccc(-c2ccc(/C=c3/sc4nc5ccccc5n4c3=O)o2)cc1Cl	-63.9*	3.16µM*	10µM*	12.6µM*	1.58µM*	3.98µM*	15*	6.01*	?	PGK validate=11.6µM*;Pol kappa inh-2=2.99*
CCCCC(CC)CNC(=O)CN1C(=O)NC2(CCc3ccccc32)C1=O (stereo unspecified)	11.8	139.3%	-8.2%	-6.2%	-7.7%	29.9%	.	.	.
O=c1c(-c2ccc(F)cc2)nc2cnc(N3CCNCC3)nc2n1C1CC1	.	.	1.0%[60.1 µM]	.	.	.	.	.	.
CSc1ccc(/C=N/NC(=O)c2cc(O)cc(O)c2)cc1	?	24.0%	-17.7%	-7.2%	-20.5%	20.9%	.	.	.
COc1cc(/C=C2\SC(=O)N(CC(=O)Nc3ccc(C)cc3)C2=O)cc(Cl)c1OCC(=O)O	-17.4	20µM*	?	?	?	50.1µM*	4.23*	?	67.5*	PGK validate=5.8µM*
